Source: ChEMBL document CHEMBL3988442, “University of Dundee, Small-Polar-MMV Screening Library” (2021)
About 13,000 (27%) of roughly 48,000 compounds showed an effect of 50% or more. The list shows a part of the results.

test system: Wolbachia pipientis; experiment: Anti-Wolbachia Cell-Based Screen; assay type: functional; parameters: scale not given: in the data most compounds retested in dose-response had high values; conditions: 5 µM

SMILES	Percent Effect
Cc1ncc(C)c(N2CCC(CCc3ccccc3)(C(=O)O)CC2)n1	1.128%
CN(Cc1cccc(Cl)c1)Cc1nnsc1Cl	-20.09%
Cc1nc(CN2Cc3nccn3CC(CN3CCOCC3)C2)cs1.O=C(O)C(F)(F)F.O=C(O)C(F)(F)F (stereo not given)	-3.569%
Cc1cccc(NC2CCN(C(=O)Nc3ccncc3)CC2)n1	110.6%
Cc1nc(C(=O)NCc2ccc(N3CCNC(=O)C3)c(F)c2)cs1	-8.487%
CN1C[C@@H](C(=O)N2CCOCC2)[C@@]2(CCc3ccccc3C(=O)N2)C1	147.9%
Cc1noc(CCCC(=O)NC(C)c2nnc3n2CCC3)n1 (stereo not given)	-11.73%
Cc1ncc(CNC(=O)CCc2cccs2)c(C2CCCN2C)n1 (stereo not given)	135.8%
COc1cc(S(=O)(=O)N2CCc3ccc(F)cc32)cc(C(=O)O)c1OC	-3.468%
O=C(Cn1[nH]c2ccccc2c1=O)N1CCCC(CC2CC2)(C(=O)O)C1 (stereo not given)	-7.331%
COCCN1C(=O)C2(CCC(C(=O)Nc3cccc(C)c3)CC2)N=C1C (stereo not given)	-14.6%
Cc1nccc(N2C[C@H](NC(=O)CNS(C)(=O)=O)[C@@H](C3CC3)C2)n1	-1.379%
Cc1nnc(NCC2(c3ccccc3)CCOCC2)c(C#N)c1C	-16.92%
CCC(C)Oc1cc(C(=O)N(c2cccnc2)C(C)C)ccn1 (stereo not given)	-13.41%
CC(OCCCNC(=O)c1cccnc1O)c1ccccc1 (stereo not given)	95.41%
Cc1cccc(NS(=O)(=O)c2cc(C(=O)O)oc2C)c1	-4.62%
COc1ccc(CN(CC2CCCO2)C(=O)CN2CCCCC2=O)cc1 (stereo not given)	3.552%
O=C(CO)N1CCCC(N2CCN(c3ccccc3F)CC2)C1 (stereo not given)	13.62%
Cc1nc(C2CCCN2C(=O)CCCOc2ccccc2C)no1 (stereo not given)	3.026%
Cn1cc(N2C(=O)CC[C@@H]3[C@H]2CCN3C(=O)c2cscn2)cn1.O=C(O)C(F)(F)F	-22.63%
CCS(=O)(=O)N1Cc2nnn(C)c2C(COCCN(C)C)C1.O=C(O)C(F)(F)F (stereo not given)	7.645%
Cc1ccc(C2CSCCN2CC(=O)N2CCOCC2)cc1 (stereo not given)	2.726%

SMILES	Percent Effect
CCN1CCN(S(=O)(=O)c2cnc(NC(C)=O)s2)CC1	-4.735%
CCc1nc(CC)n(CC(=O)N(CC)CC)n1	-1.582%
CN(CC(=O)Nc1cc(-n2nnnc2C2CC2)ccc1F)C1CCC1	-0.6608%
CCn1cc(S(=O)(=O)N2CCCCCC2c2cc(C)on2)cn1 (stereo not given)	92.08%
COCCNC(=O)c1cc(S(=O)(=O)N2CCCC2)cs1	6.896%
CC1CCN(Cn2nc(-c3ccc(F)cc3)oc2=O)CC1	4.807%
Cc1ncnc(NCc2cc3n(n2)CCCN(S(C)(=O)=O)C3)c1C	3.244%
O=C(c1ccc[nH]1)N1CCO[C@H]2CC(COCc3ccccn3)C[C@@H]21 (stereo not given in full)	10.05%
CN1CC(c2cc(O)nc(NCc3ccc(Cl)cc3)n2)CC1=O (stereo not given)	70.24%
Oc1ccc(Br)c(CNc2cccc(-c3nnc[nH]3)c2)c1	-21.72%
Cc1nccnc1-n1c(COCC(=O)O)nc2c(C)cccc21	-2.278%
CC(C)NC(=O)N1CCn2c(nnc2C2CCCN2)C1 (stereo not given)	102.1%
Cn1ccnc1CN(CCO)C(=O)c1cc2ccccc2o1	4.663%
CS(=O)(=O)N1CCCC12CCCN(C(=O)c1cc(F)cc(F)c1)C2 (stereo not given)	3.882%
CN(Cc1cccnc1)[C@@H]1CN(C(=O)NC2CC2)[C@@H]2CCCO[C@H]12.O=C(O)C(F)(F)F.O=C(O)C(F)(F)F	101%
CCC(CC)N(Cc1ccc2c(c1)OCO2)C(=O)c1ccc(=O)n(C)c1	-1.967%
COc1ccccc1CC(=O)NS(=O)(=O)c1ccc(NC(C)=O)cc1	120.5%
N#Cc1cccnc1N1CCC2(CCCN(C3CCOCC3)C2=O)C1 (stereo not given)	-10.29%
Cc1cc(C(F)(F)F)nc(CNC(=O)CCC2CCCCN2C)n1 (stereo not given)	-1.594%
O=C(Cc1ccccc1F)NCC1CCN(CCN2CCOCC2)C1 (stereo not given)	8.19%
COCC1c2nnn(CC3CC3)c2CCN1C(=O)c1cccc(F)c1 (stereo not given)	-7.214%
Cc1ccc([C@H]2CN(CCO)C[C@@H]2NC(=O)CN2CCCCC2=O)o1	92.71%

SMILES	Percent Effect
CSCC[C@H](N)C(=O)NCc1cc2n(n1)CCCN(C1CCCCC1)C2	-4.094%
Cc1cc(CNc2ccc(-c3nc(C4CC4)no3)cn2)no1	-5.978%
CCC(C)(NCc1nnc(C(C)(C)C)o1)c1nccs1 (stereo not given)	-1.916%
CNc1cncc(C2CCCN2Cc2ccccn2)n1 (stereo not given)	-6.614%
Cc1ccc(NC2CCN(C(=O)c3ccc(C#N)cc3)CC2)nn1	103.2%
Cn1cc(N2CCC(NC(=O)c3c(F)cccc3Cl)C2=O)cn1 (stereo not given)	-23.29%
CC(C)c1noc(C(C)N2CCC(c3nc4ccccc4o3)CC2)n1 (stereo not given)	1.795%
O=C(c1ccncc1)N1CCCn2nnc(Cn3cccn3)c2C1	4.632%
Cn1cc(C(=O)N2CCCC(n3cccn3)C2)c2ccccc21 (stereo not given)	-10.45%
Cc1ccc(N2C[C@H]3CCC[C@@]3(COc3cccnc3)C2)nn1.O=C(O)C(F)(F)F.O=C(O)C(F)(F)F	-0.008691%
CCOC(C(=O)N1CCn2c(CC)nnc2C1)c1ccccc1 (stereo not given)	26.72%
CCN(CC)C(=O)[C@@H]1C[C@H](NC(=O)c2cccn2C(C)C)CN1C	0.9655%
COc1ccccc1CN(C)c1nc2c(cnn2C)c(=O)[nH]1	-4.184%
Cc1cc2n(n1)CC(CNC1CCN(C(=O)C3CC3)CC1)CN2 (stereo not given)	1.236%
COCCN(C)c1cnn(C)c(=O)c1Br	101.6%
COc1ccc(-n2c(CO)nc3ccccc32)cc1CO	-2.808%
COc1ncc(-c2ccc(NC(C)=O)cc2)c(OC)n1	97.6%
CN1CCN(C)C2(CCN(C(=O)CC(F)(F)F)CC2)C1=O	104%
CN1CCc2c1nc1c(c2N)CCC1	94.13%
Cc1ccc(CCNC(=O)c2cccnc2)o1	-1.027%
Cc1noc(C)c1CNC(=O)N1CCCC(C)CC1 (stereo not given)	-2.86%
